PubChem BioAssay (NCI)
About 83,000 compounds went through this panel and 20% of them were active in at least one assay; those are over-represented in the sample as a whole.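 Cell lines were cultured in 96-well plates, exposed to a single compound concentration, and assessed for percent growth 48 hours later.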 A number with no mark means an inactive call. Active and inactive are the calls of the source. Rule for the calls: active = growth percent below 10; inactive = the rest.

Experiments:
Test in all cases: NCI-60 one-dose screen, 48 h (100 = growth as untreated, 0 = no growth, -100 = all killed)
Conditions in all cases: 10 µM unless noted
HCT-15 colon = test system: HCT-15 colon
HT29 colon = test system: HT29 colon
SNB-75 CNS = test system: SNB-75 CNS
SNB-19 CNS = test system: SNB-19 CNS
U251 CNS = test system: U251 CNS
PC-3 prostate = test system: PC-3 prostate
SK-MEL-5 melanoma = test system: SK-MEL-5 melanoma
UACC-62 melanoma = test system: UACC-62 melanoma
LOX IMVI melanoma = test system: LOX IMVI melanoma
SK-MEL-28 melanoma = test system: SK-MEL-28 melanoma
SK-MEL-2 melanoma = test system: SK-MEL-2 melanoma
EKVX NSCLC = test system: EKVX NSCLC
SN12C renal = test system: SN12C renal
UO-31 renal = test system: UO-31 renal
TK-10 renal = test system: TK-10 renal
ACHN renal = test system: ACHN renal
CAKI-1 renal = test system: CAKI-1 renal
CCRF-CEM leukemia = test system: CCRF-CEM leukemia
MOLT-4 leukemia = test system: MOLT-4 leukemia

## CNC(=O)c1cncc(Cn2nc(C)c(NC(=O)c3ccc(COc4ccc(C(F)(F)F)cc4C)cc3)c2C)c1
HCT-15 colon
  growth: 74.7%
HT29 colon
  growth: 56.5%
SNB-75 CNS
  growth: 77.7%
SNB-19 CNS
  growth: 56.6%
U251 CNS
  growth: 63.7%
PC-3 prostate
  growth: 53.9%
SK-MEL-5 melanoma
  growth: 7.09% (active)
UACC-62 melanoma
  growth: 64.7%
LOX IMVI melanoma
  growth: 64.3%
SK-MEL-28 melanoma
  growth: 81.6%
SK-MEL-2 melanoma
  growth: 48.8%
EKVX NSCLC
  growth: 46.5%
SN12C renal
  growth: 69.1%
UO-31 renal
  growth: 58.6%
TK-10 renal
  growth: 61.9%
ACHN renal
  growth: 62%
CAKI-1 renal
  growth: 60%
CCRF-CEM leukemia
  growth: 69%
MOLT-4 leukemia
  growth: 41.7%

## Cc1cccc(NC(=O)Nc2ccc(-c3ccc4c(c3)NC(=O)/C4=C\c3ccc[nH]3)cc2)c1
HCT-15 colon
  growth: 66.9%
HT29 colon
  growth: 99.4%
SNB-75 CNS
  growth: 81.7%
SNB-19 CNS
  growth: 90.2%
U251 CNS
  growth: 74.7%
PC-3 prostate
  growth: 94%
SK-MEL-5 melanoma
  growth: 100%
UACC-62 melanoma
  growth: 98.1%
LOX IMVI melanoma
  growth: 78.7%
SK-MEL-28 melanoma
  growth: 95.9%
SK-MEL-2 melanoma
  growth: 111%
EKVX NSCLC
  growth: 46.5%
SN12C renal
  growth: 100%
UO-31 renal
  growth: 70.3%
TK-10 renal
  growth: 93.3%
ACHN renal
  growth: 91.1%
CAKI-1 renal
  growth: 82.6%
CCRF-CEM leukemia
  growth: 30.1%
MOLT-4 leukemia
  growth: 53.8%

## COc1cc(/C=N/NC(=O)c2cnn3c2NC(c2ccccc2)C3)ccc1OCc1ccccc1 (configuration not stated)
HCT-15 colon
  growth: 2.36% (active)
HT29 colon
  growth: -35.6% (active)
SNB-75 CNS
  growth: 26.1%
SNB-19 CNS
  growth: 19.3%
U251 CNS
  growth: 4.86% (active)
PC-3 prostate
  growth: -31% (active)
SK-MEL-5 melanoma
  growth: 5.94% (active)
UACC-62 melanoma
  growth: -33.7% (active)
LOX IMVI melanoma
  growth: 22%
SK-MEL-28 melanoma
  growth: 24.1%
SK-MEL-2 melanoma
  growth: 6.28% (active)
EKVX NSCLC
  growth: 32.1%
SN12C renal
  growth: 29.2%
UO-31 renal
  growth: 32.6%
TK-10 renal
  growth: -0.854% (active)
ACHN renal
  growth: 10.7%
CAKI-1 renal
  growth: 0.476% (active)
CCRF-CEM leukemia
  growth: 17.1%
MOLT-4 leukemia
  growth: 14.7%

## CCOC(=O)c1ccc2c(c1)ncn2-c1ccc(NC(=O)Nc2cccc(C)c2)cc1
HCT-15 colon
  growth: 13.6%
HT29 colon
  growth: 49.1%
SNB-75 CNS
  growth: 87.6%
SNB-19 CNS
  growth: 49.8%
U251 CNS
  growth: 46.1%
PC-3 prostate
  growth: 67.4%
SK-MEL-5 melanoma
  growth: 83.2%
UACC-62 melanoma
  growth: 71.3%
LOX IMVI melanoma
  growth: 5.37% (active)
SK-MEL-28 melanoma
  growth: 88.7%
SK-MEL-2 melanoma
  growth: 85.4%
EKVX NSCLC
  growth: 84.7%
SN12C renal
  growth: 69.6%
UO-31 renal
  growth: 66.6%
TK-10 renal
  growth: 123%
ACHN renal
  growth: 66.7%
CAKI-1 renal
  growth: 74.6%
CCRF-CEM leukemia
  growth: 45.8%
MOLT-4 leukemia
  growth: 43.2%

## CC(=O)Nc1ccc(-c2ccc3c(c2)NC(=O)/C3=C\c2ccc[nH]2)cc1
HCT-15 colon
  growth: 92.6%
HT29 colon
  growth: 90.6%
SNB-75 CNS
  growth: 111%
SNB-19 CNS
  growth: 104%
U251 CNS
  growth: 86.6%
PC-3 prostate
  growth: 97.8%
SK-MEL-5 melanoma
  growth: 100%
UACC-62 melanoma
  growth: 105%
LOX IMVI melanoma
  growth: 84.2%
SK-MEL-28 melanoma
  growth: 116%
SK-MEL-2 melanoma
  growth: 96%
EKVX NSCLC
  growth: 49.5%
SN12C renal
  growth: 94.6%
UO-31 renal
  growth: 38.8%
TK-10 renal
  growth: 70.2%
ACHN renal
  growth: 69.5%
CAKI-1 renal
  growth: 78.1%
CCRF-CEM leukemia
  growth: 94.8%
MOLT-4 leukemia
  growth: 87.3%

## CCOC(=O)Oc1c(OC)cc(C(=O)c2ccc(OC)c(OC(=O)CCl)c2OC)cc1OC
HCT-15 colon
  growth: 16.6%
HT29 colon
  growth: 35.9%
SNB-75 CNS
  growth: 36.3%
SNB-19 CNS
  growth: 22.8%
U251 CNS
  growth: 19%
PC-3 prostate
  growth: 23%
SK-MEL-5 melanoma
  growth: 34.9%
UACC-62 melanoma
  growth: 30.6%
LOX IMVI melanoma
  growth: 43.5%
SK-MEL-28 melanoma
  growth: 47.4%
SK-MEL-2 melanoma
  growth: 8.91% (active)
EKVX NSCLC
  growth: 70%
SN12C renal
  growth: 42.4%
UO-31 renal
  growth: 46.6%
TK-10 renal
  growth: 39.1%
ACHN renal
  growth: 36%
CAKI-1 renal
  growth: 30.3%
CCRF-CEM leukemia
  growth: 15.9%
MOLT-4 leukemia
  growth: 29.6%

## CNCCn1c(=O)c2cc(OC)c(OC)cc2c2ccc3cc4c(cc3c21)OCO4
HCT-15 colon
  growth: 17.3%
HT29 colon
  growth: 2.8% (active)
SNB-75 CNS
  growth: -0.403% (active)
SNB-19 CNS
  growth: 8.32% (active)
U251 CNS
  growth: 5.74% (active)
PC-3 prostate
  growth: 8.41% (active)
SK-MEL-5 melanoma
  growth: -60.7% (active)
UACC-62 melanoma
  growth: -79.7% (active)
LOX IMVI melanoma
  growth: -46.1% (active)
SK-MEL-28 melanoma
  growth: -34.2% (active)
SK-MEL-2 melanoma
  growth: -76.1% (active)
EKVX NSCLC
  growth: -6.68% (active)
SN12C renal
  growth: 2.31% (active)
UO-31 renal
  growth: -66.4% (active)
TK-10 renal
  growth: -68.9% (active)
ACHN renal
  growth: -76% (active)
CAKI-1 renal
  growth: -84.9% (active)
CCRF-CEM leukemia
  growth: -1.64% (active)
MOLT-4 leukemia
  growth: -10.3% (active)

## C=C1C(=O)O[C@H]2[C@H]1CC/C(C(=O)NCCCCCNC(=O)/C1=C/CC[C@@]3(C)O[C@H]3[C@H]3OC(=O)C(=C)[C@@H]3CC1)=C\CC[C@@]1(C)O[C@@H]21
HCT-15 colon
  growth: 95.5%
HT29 colon
  growth: 102%
SNB-75 CNS
  growth: 103%
SNB-19 CNS
  growth: 102%
U251 CNS
  growth: 99.3%
PC-3 prostate
  growth: 91.6%
SK-MEL-5 melanoma
  growth: 100%
UACC-62 melanoma
  growth: 97.9%
LOX IMVI melanoma
  growth: 99.9%
SK-MEL-28 melanoma
  growth: 101%
SK-MEL-2 melanoma
  growth: 107%
EKVX NSCLC
  growth: 105%
SN12C renal
  growth: 109%
UO-31 renal
  growth: 92.6%
TK-10 renal
  growth: 96.5%
ACHN renal
  growth: 102%
CAKI-1 renal
  growth: 106%
CCRF-CEM leukemia
  growth: 105%
MOLT-4 leukemia
  growth: 96.2%
